From PubChem
An excerpt weighted towards active compounds, which were near 6.2% of everything screened.
RORgamma inh = qHTS for inhibitors of ROR gamma transcriptional activity; Drosophila S2 Gal4-RORgamma UAS-luciferase reporter, 20 h; Potency, µM (series often up to 53.6 µM), without a hit: top-dose activity change, negative = inhibition, most hits filed as inhibitors; actives 5.4% (n = 310,000); AID 2551, 2010; further: nearly all actives have a fitted effect of over 60% in size
Target sequence (P51450 whole entry, looked up, the tested form may be a part): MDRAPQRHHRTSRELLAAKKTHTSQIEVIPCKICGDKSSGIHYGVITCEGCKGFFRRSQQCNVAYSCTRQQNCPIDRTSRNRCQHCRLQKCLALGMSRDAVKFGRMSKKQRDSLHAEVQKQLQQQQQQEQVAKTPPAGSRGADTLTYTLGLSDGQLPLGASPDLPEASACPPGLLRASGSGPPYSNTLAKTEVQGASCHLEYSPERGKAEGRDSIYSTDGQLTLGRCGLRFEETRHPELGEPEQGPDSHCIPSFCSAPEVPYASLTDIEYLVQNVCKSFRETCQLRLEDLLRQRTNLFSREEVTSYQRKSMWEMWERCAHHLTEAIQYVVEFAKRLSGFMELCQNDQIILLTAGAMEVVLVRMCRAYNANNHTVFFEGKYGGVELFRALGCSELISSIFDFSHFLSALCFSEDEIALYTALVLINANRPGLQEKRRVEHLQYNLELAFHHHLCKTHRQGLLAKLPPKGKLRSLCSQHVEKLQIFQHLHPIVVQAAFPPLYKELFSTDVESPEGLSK
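Stably transfected Drosophila Schneider cells are the test system, with ROR gamma fused to Gal4 and luciferase under UAS control; luminescence is read after 20 hr of 700 uM copper sulfate induction at ambient temperature.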
VP16 counter = VP16 counterscreen qHTS for inhibitors of ROR gamma transcriptional activity; Drosophila S2 Gal4-VP16 UAS-luciferase, luminescence, 20 h; Potency, µM (highest dose often 53.6 µM), for inactives: top-dose activity, negative = inhibition, hits mostly inhibitors; actives 3.5% (n = 310,000); AID 2546, 2010;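 further: Gal4-VP16 expression switched on by copper sulfate through the metallothionein promoter; nearly all actives have a fitted effect of over 50% in size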
Luc counter = Counterscreen for Luciferase (Kinase-Glo TM) Inhibition; Potency, µM (doses to about 38.3 µM), for the others: top-dose activity change, negative = inhibition, usual class: inhibitors; actives 0.28% (n = 200,000); Kinase-Glo luciferase, ATP luminescence, 8 min; further: nearly all actives have a fitted effect of over 60% in size
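Compound is pinned into ATP-containing buffer (10 uM ATP, imidazole pH 7.2, 7 mM MgCl2). Kinase-Glo luciferase reagent is then added. Light output is recorded following an 8-min room-temperature incubation.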
Starred values were filed as active, the others as inactive; ? = inconclusive; . = no result shown; [ ] = remark or other dose. The call rests on the fitted dose curve; in most records, active means well fitted curve in the direction sought with a large enough effect; inconclusive means small, poorly fitted or top-dose-only effect, or another doubt; inactive means no such curve, though single readings can be large; an effect the other way counts as inactive or inconclusive. On the % scale 0 is the no-effect control and ±100 the full control effect; potency means the concentration at half of the fitted maximal effect.

SMILES	RORgamma inh	VP16 counter	Luc counter
Nc1nnc(CSCc2ccc(F)cc2)s1	31%	3%	0%
O=[N+]([O-])c1ccc(OCc2n[nH]c(=S)n2-c2ccccc2)cc1	0.32µM*	?	.
Cc1ccc(C(=S)N2CCN(Cc3ccccc3)CC2)s1	-33%	-10%	1%
COc1ccc(NC(=O)c2cc(C(C)C)on2)c(OC)c1	?	7.1µM*	-2%
CCOc1ccc(N(CC(=O)NC(C)(C)C)C(=O)c2ccco2)cc1	4%	12%	-3%
Cc1cc(NC(=O)COc2ccccc2C)ccc1NC(=O)c1ccco1	17%	1%	.
Cc1ccccc1NC(=O)c1[nH]cnc1C(=O)NN	-18%	4%	.
CC1CCCN(CCOc2cccc(Oc3ccccc3)c2)C1 (stereo not given)	-12%[1.91 µM]	10%	.
Cc1cccc(NC(=S)NC2CCN(Cc3ccccc3)CC2)c1C	?	-88%	-6%
O=C(O)c1ccc(/C=C/C(=O)c2ccc3c(c2)OCCCO3)cc1	5µM*	10µM*	.
CCOc1ccc2nc(NC(=O)C3=NNC(=O)CC3)sc2c1	21%	26%	2%
O=C(N/N=C/c1cc(Cl)ccc1O)c1ccc(Br)cc1	2.8µM*	?	-2%
COc1ccc(F)cc1CN1CCN(c2cc(C)nc3c4c(C)cc(C)nc4nn23)CC1	20µM*	?	-1%
CN1CCN(c2ccccc2NC(=S)NC(=O)c2cc3ccccc3o2)CC1	-40%	-2%	.
CCN(CC)c1ccc2cc(/C(N)=N/NC(=O)c3cccs3)c(=O)oc2c1	-12%	30%	.
Cc1noc(C)c1-c1ccc2ncnc(NCc3cccc(Cl)c3)c2c1	-15%	9%	.
CS(=O)(=O)N(CC(=O)N1CCN(c2ccccc2F)CC1)C1CCCCC1	-1%	7%	-2%
Cn1c(NC(=O)c2cccnc2)nc2ccccc21	?	-4%	?
O=C(NCc1ccccc1)Nc1cccn(Cc2ccccc2Cl)c1=O	?	2%	0%
CCOC(=O)C1=C(C)NC(=S)NC1c1ccc(C)s1 (stereo not given)	8.9µM*	?	0%
CCCN(CCC)Cc1c(C(=O)N/N=C/c2ccc(C)o2)nnn1-c1nonc1N	?	-14%	.
Cc1cc(Cl)ccc1NC(=S)N1CCN(Cc2ccccc2)CC1	11µM*	13µM*	3%
COc1ccc(CCNCc2csc3nc4ccccc4n23)cc1OC	-34%	6.3µM*	-3%
O=C(Cc1ccccc1)c1ccc2c(c1)OCCO2	-9%	-13%	-15%
CC(=O)Nc1ccc(N(C(=O)CNC(=O)c2ccco2)C(C(=O)NCc2ccco2)c2ccccc2F)cc1 (stereo not given)	2%	-6%	-1%
SMILES	RORgamma inh	VP16 counter	Luc counter
Cc1ccc(OC(C)C(=O)Nc2ccccc2C(=O)N2CCOCC2)cc1 (stereo not given)	0%	0%	.
COc1ccc(NCC(=O)Nc2ccc(Br)cc2F)c(OC)c1	42%	5%	.
CC(C)(C)C1CCC(=NNC(=S)Nc2cccnc2)CC1 (stereo not given)	?	-6%	0%
CCOC(=O)N1CCN(c2ccc(C(C)=O)cc2F)CC1	?	-5%	-2%
COC(=O)c1sccc1-n1cccc1C(=O)C(=O)N1CCOCC1	12%	4%[10 µM]	-5%
Oc1c(CN2CCc3ccccc3C2)cc(Cl)c2cccnc12	0.79µM*	1.1µM*	1%
COC(=O)C1CCN(CC(=O)NC(=O)NC2CCCCC2)CC1	-7%	6%	0%
CC(c1ccccc1)n1c(SCC(=O)N2CC(=O)Nc3ccccc32)nc2ccccc2c1=O (stereo not given)	34%	-8%	1%
CC1=NN(/C(=N\c2nnc(C)s2)Nc2ccc(C(C)(C)C)cc2)[C@H](c2ccc(C)cc2)S1	18µM*	?	-2%
Cc1cccc(SCc2noc(C(=O)NC(C)C)c2C(=O)O)c1	?	16µM*	3%
COc1ccc(OC)c(C2=NNC(=NCc3ccc4c(c3)OCO4)SC2)c1	-7%[10 µM]	1%	3%
CN(C)/C=C1\NC(=S)N(c2ccccc2)C1=O	-21%	1%	.
O=C(CCc1ccccc1)NNC(=S)Nc1ccc(F)cc1	3.5µM*	?	.
O=S(=O)(Nc1nc2ccccc2s1)c1ccc(Br)s1	2%	7%	1%
COc1cnc(-c2ccccn2)nc1Sc1ccccc1	2.5µM*	11µM*	-2%
Cc1ccc(Nc2nc(CSc3nnc(-c4cccnc4)n3-c3ccccc3F)cs2)cc1	4µM*	-10%	-1%
CCCCn1nnc(NC(=S)NC(=O)c2cccs2)n1	1.1µM*	1µM*	.
O=C(Nc1ccccc1)c1nsnc1C(=O)Nc1ccccc1	31%	2%	-2%
CN(C)CC(C)(C)CNC(=O)c1ccc(-n2c(=O)c(=O)[nH]c3ccccc32)cc1	.	.	0%
COc1ccc(-c2nc3ccccn3c2Cl)cc1	16µM*	?	.
C/C(=N\NC(=O)C1CC1)c1ccc(OC(F)F)cc1	15%	23%	.
O=C(Nc1ccncc1)c1cc(-c2ccccn2)nc2ccccc12	1%	-18%	1%
Cc1occc(=O)c1OC(=O)Nc1ccc(Cl)c(Cl)c1	?	?	-1%
C/C(=N\NC(=S)NC(C)C)c1ccc(-n2ccnc2)cc1	5.6µM*	6.3µM*	-3%
O=c1[nH]c(C2CCCCC2)nc2ccccc12	20%	2%	2%
CCOC(=O)c1c(-c2ccc(C)o2)csc1NC(=S)NC(=O)c1ccc(F)cc1	1.8µM*	3.2µM*	0%
Cc1ccccc1OCC(=O)Nc1nc2ccccc2[nH]1	7.1µM*	?	0%
CCc1nnc(NC(=O)c2ccncc2)s1	4%	20%	-6%
Cc1c(-c2ccc(OCc3ccccc3)cc2)nc2ccccc2c1C(=O)O	?	-5%	.
CCOC(=O)[C@@H]1[C@H]2COc3ccccc3[C@@H]2N2C(=O)N(c3ccccc3)C(=O)[C@@]12C	13µM*	-24%	.
